PubChem BioAssay AID504329 (Southern Research Specialized Biocontainment Screening …, 2011)
In all, about 340,000 compounds went through this assay and about 1,000 (0.29%) were called active. Rule as the data show it: inconclusive = inhibition above about 27% without an active follow-up result; inactive = below that. These entries were drawn from the full list. Entries with a potency or affinity are not part of this list.

Experiment: H1N1 influenza NS1A inhibitors, functional cell based assay (AID 504329)
Conditions: percent inhibition, at 12.5 µM, hits give high values

Row | Structure (SMILES) | inhibition
1 | CC(C)C[C@H]1COCCS(=O)(=O)N1Cc1cccc(F)c1 | -14.6% (inactive)
2 | Cc1ccc(NC(=O)CC2S/C(=N/c3nccs3)N(C)C2=O)c(C)c1 (stereo unspecified) | 2.84% (inactive)
3 | CCCCNC(=O)NNC(=O)c1ccoc1C | 0.18% (inactive)
4 | Cc1cc2oc(=O)cc(COC(=O)Cn3cnnn3)c2cc1C(C)C | -1.41% (inactive)
5 | Cc1nc(SCC(=O)Nc2c(C)n(C)n(-c3ccccc3)c2=O)c2cnn(-c3ccccc3)c2n1 | -4.59% (inactive)
6 | CC(C)Nc1nc(NC(C)C)nc(N(C)N)n1 | 14.6% (inactive)
7 | CCNc1nc(NCC)nc(N(C)n2cnnc2)n1 | -22% (inactive)
8 | COc1ccccc1C(=O)NNS(=O)(=O)c1ccc(F)cc1 | -5.08% (inactive)
9 | CCc1ccc(NS(=O)(=O)c2c(C(=O)N3CCOCC3)c(C)n(C)c2C)cc1 | 0.85% (inactive)
10 | CCOC(=O)C(C)Oc1ccccc1C1NC(=O)NC(C)=C1C(=O)Nc1ccc(C)c(C)c1 (stereo unspecified) | -6.31% (inactive)
11 | [O-][n+]1c2c(nn1-c1ccccc1)/C(=N/O)CCC2 | -6.08% (inactive)
12 | CCOC(=O)Cc1nnc(NC(=O)COc2ccc(F)cc2)s1 | 6.17% (inactive)
13 | O=C(Nc1nc(-c2ccco2)c(-c2ccco2)s1)c1c(F)cccc1Cl | -14.8% (inactive)
14 | CC1=CC(=NNS(=O)(=O)c2ccc([N+](=O)[O-])cc2)CC(C)(C)C1 | 4.39% (inactive)
15 | CC1(C)OC(=O)C(=NNc2ccccc2[N+](=O)[O-])C(=O)O1 | 3.07% (inactive)
16 | CC(=O)COc1cc(C)cc2oc(=O)c(C)c(C)c12 | 11.6% (inactive)
17 | CCc1ccc2c(c1)C1(NN=C(c3ccc(C)cc3)S1)C(=O)N2 (stereo unspecified) | 22.9% (inactive)
18 | CCc1ccc2c(c1)C1(NN=C(c3cccc4ccccc34)S1)C(=O)N2 (stereo unspecified) | 11.6% (inactive)
19 | CCOc1ccccc1Nc1cc(C)nc2ccc(C)cc12 | 6.09% (inactive)
20 | Cc1ccc(N2CC(NS(=O)(=O)c3cc(F)ccc3F)CC2=O)cc1C (stereo unspecified) | 9.69% (inactive)
21 | CC(=O)Nc1ccc(S(=O)(=O)NCc2ccc3c(c2)cc(C)n3C)cc1 | 19.1% (inactive)
22 | Cc1nc(CNS(=O)(=O)c2ccc(Oc3ccccc3)cc2)cs1 | -11.2% (inactive)
23 | CCCS(=O)(=O)NCc1ccc2c(c1)cc(C)n2C | 7.25% (inactive)

Row | Structure (SMILES) | inhibition
24 | Cc1ccc(S(=O)(=O)NCc2csc(C)n2)cc1 | -0.87% (inactive)
25 | O=S(=O)(NCc1ccccc1)c1ccc2ccccc2c1 | -9.3% (inactive)
26 | CCS(=O)(=O)NCc1ccc2c(c1)cc(C)n2C | 10.3% (inactive)
27 | Cc1cc(C)c(S(=O)(=O)NCc2ccc3c(c2)cc(C)n3C)c(C)c1 | 21.8% (inactive)
28 | Cc1cc2cc(CNS(=O)(=O)c3ccccc3)ccc2n1C | 17% (inactive)
29 | COc1ccccc1C(=O)NCC(=O)OCC(=O)c1ccc2c(c1)-c1ccccc1C2 | 2.5% (inactive)
30 | CSc1ccccc1OCc1cc(C(=O)N2CCN(c3ncccn3)CC2)no1 | -3.62% (inactive)
31 | O=C(c1ccccc1F)N1CCCc2ccccc21 | -3.09% (inactive)
32 | CCOC(=O)CN(C(=O)CNC(=O)c1cccs1)C(C(=O)NC1CCCC1)c1ccncc1 (stereo unspecified) | -5% (inactive)
33 | CCC(C(=O)N/N=C/c1cccnc1)c1ccccc1 (stereo unspecified) | -5.44% (inactive)
34 | Cc1cc(C(=O)NC2CCCN(Cc3ccccc3F)C2)n[nH]1 (stereo unspecified) | -3.85% (inactive)
35 | C=CCNC(=S)Nc1ccccc1-c1nnc2n1CCCCC2 | 9.65% (inactive)
36 | COC(=O)c1cc(C(=O)OCC(=O)NC2CCCCCCC2)cc([N+](=O)[O-])c1 | -0.07% (inactive)
37 | Cc1ccc(CNC(=O)COc2ccc(C)nc2[N+](=O)[O-])cc1 | -5.51% (inactive)
38 | CCCCC(=O)Nc1c2c(nn1-c1ccc(C)cc1)CS(=O)(=O)C2 | -7.59% (inactive)
39 | COC(=O)c1c(C)cc(C)c2c1CC(C)(C)C2=O | 5.46% (inactive)
40 | O=C(Nc1nccs1)c1ccc(F)c(S(=O)(=O)N2CCOCC2)c1 | -4.84% (inactive)
41 | Cc1ccc(S(=O)(=O)N2CCOCC2)cc1C(=O)Nc1nc(-c2cccnc2)cs1 | -7.87% (inactive)
42 | Cc1ccc(C(=O)Nc2ccccn2)cc1S(=O)(=O)N1CCOCC1 | -1.96% (inactive)
43 | O=C(Nc1ccccc1)c1ccc(F)c(S(=O)(=O)N2CCOCC2)c1 | 5.59% (inactive)
44 | Cc1ccc(S(=O)(=O)N2CCOCC2)cc1C(=O)Nc1nc(-c2ccccn2)cs1 | 7.65% (inactive)
45 | COc1ccc(C(=O)Nc2nc(-c3ccccn3)cs2)cc1S(=O)(=O)N1CCOCC1 | -8.69% (inactive)
46 | CCC(NC(=O)COc1cc2c(c3oc(=O)c(C)c(C)c13)CCC(C)(C)O2)C(=O)O (stereo unspecified) | -8.88% (inactive)

Row | Structure (SMILES) | inhibition
47 | CC(C)CCN1CC(=O)N2Cc3[nH]c4ccccc4c3C[C@H]2C1=O | 19.7% (inactive)
48 | Cc1c(CNC2CCCC(C)C2C)c(C(=O)O)c(C)n1Cc1ccccc1 (stereo unspecified) | -12.9% (inactive)
49 | CC(C)NC(=O)NC(=O)COC(=O)c1cc(S(=O)(=O)N2CCCCC2)ccc1N1CCOCC1 | -4.42% (inactive)
50 | Cc1ccc(S(=O)(=O)N2CCCC2C(=O)OCc2ccccc2)cc1 (stereo unspecified) | 1.42% (inactive)
51 | COc1ccccc1NC(c1cccnc1)c1ccc2cccnc2c1O (stereo unspecified) | 17.3% (inactive)
52 | Cc1ccnc(NC(c2ccccc2)c2ccc3cccnc3c2O)c1 (stereo unspecified) | 7.45% (inactive)
53 | Cc1cc(NC(c2ccc(Cl)cc2)c2ccc3cccnc3c2O)no1 (stereo unspecified) | -17.5% (inactive)
54 | COc1ccc(C(Nc2cc(C)ccn2)c2ccc3ccc(C)nc3c2O)cc1 (stereo unspecified) | 7.32% (inactive)
55 | Cc1ccc2ccc(C(Nc3cccc(C(F)(F)F)c3)c3cccnc3)c(O)c2n1 (stereo unspecified) | 11.9% (inactive)
56 | Cc1ccc2ccc(C(Nc3ccccn3)c3ccccc3)c(O)c2n1 (stereo unspecified) | 32.6% (inactive)
57 | Oc1c(C(Nc2cccc(C(F)(F)F)c2)c2cccnc2)ccc2cccnc12 (stereo unspecified) | -1.29% (inactive)
58 | Oc1ccccc1C(Nc1nccs1)c1ccc2cccnc2c1O (stereo unspecified) | 21.5% (inactive)
59 | CC(C)CNC(=O)COc1cccc(C(=O)NCc2ccccc2)c1 | -16.8% (inactive)
60 | O=C(CN1C(=O)c2cccc3cccc1c23)NCc1cccnc1 | -7.77% (inactive)
61 | Cc1cc(S(=O)(=O)Nc2ccc(N3CCOCC3)cc2)ccc1Br | 9.89% (inactive)
62 | Cc1ccc(-n2nc3c(=O)n(CCCC(=O)NCc4cccc(F)c4)nc(C)c3c2C)cc1 | 4.12% (inactive)
63 | Cc1c2cnn(CC(=O)NCCN3CCOCC3)c(=O)c2c(C)n1Cc1ccccc1 | 7.12% (inactive)
64 | Cc1ccc(Nc2nc(N)nc(CSc3nnnn3-c3ccccc3)n2)cc1 | -1.1% (inactive)
65 | COc1cccc(CN(C)C(=O)c2ccc(NS(=O)(=O)c3ccc4[nH]c(=O)[nH]c4c3)cc2)c1OC | -3.23% (inactive)
66 | CC(C(=O)Nc1cccc(S(=O)(=O)N2CCOCC2)c1)N1CCN(C/C=C/c2ccccc2)CC1 (stereo unspecified) | -4.15% (inactive)
67 | CCOC(=O)Cc1csc(NS(=O)(=O)c2ccc(NC(C)=O)cc2)n1 | -2.56% (inactive)
68 | Cc1cc(C)c(S(=O)(=O)/N=C2\C=C(NS(=O)(=O)c3ccccc3)C(=O)c3ccccc32)c(C)c1 | 0.45% (inactive)
69 | CCc1ccc(S(=O)(=O)/N=C2\C=C(Nc3cccc(C(=O)O)c3)C(=O)c3ccccc32)cc1 | 24.6% (inactive)

Row | Structure (SMILES) | inhibition
70 | O=C(O)c1ccc(NC2=C/C(=N/S(=O)(=O)c3ccccc3)c3ccccc3C2=O)cc1 | 15.2% (inactive)
71 | Cc1ccc(S(=O)(=O)/N=C2\C=C(Nc3cccc(C(=O)O)c3)C(=O)c3ccccc32)c(C)c1 | 25.4% (inactive)
72 | O=C(COC(=O)c1c(F)cccc1F)Nc1ccc(N2CCCCC2)cc1 | -4.21% (inactive)
73 | CCOc1ccc(-n2c(SCc3cc(=O)oc4cc(C)c(C(C)C)cc34)nnc2-c2cccnc2)cc1 | 2.59% (inactive)
74 | COc1ccc(C2CC3(CC(C)(C)NC(SC)=N3)Oc3cc(O)cc(C)c32)cc1 (stereo unspecified) | 2.74% (inactive)
75 | CCCN1CCC(NC(=O)C2CCCCC2C(=O)O)CC1 (stereo unspecified) | -9.23% (inactive)
76 | CC(c1ccon1)N(C)C(=O)c1ccc(OC2CCN(C(=O)C3CC3)CC2)cc1 (stereo unspecified) | 1.15% (inactive)
77 | CC(=O)c1ccc(N=c2scc(C)n2C(C)C)cc1 | 2.71% (inactive)
78 | CCN(CC)c1ccc(C=NN2CCCCCC2)cc1 | 1.15% (inactive)
79 | Clc1ccc(/C=N/N2CCCCC2)cc1 | 10.3% (inactive)
80 | COc1ccc(CNCC2COc3ccccc3O2)cc1 (stereo unspecified) | -2.36% (inactive)
81 | O=C(CC1C[C@H](C(=O)N2CCCCC2)[C@@]2(CCc3ccccc3)c3[nH]c4ccccc4c3CCN2C1=O)NCCCn1ccnc1 (stereo partly specified) | -10.1% (inactive)
82 | CN1C(=O)/C(=C2/C=Cc3ccccc3N2CCCS(=O)(=O)O)SC1=S | 8.55% (inactive)
83 | CCCN1/C(=C2/SC(=S)N(CC)C2=O)C=Cc2ccccc21 | -4.1% (inactive)
84 | CCN1C(=O)/C(=C2\C=Cc3ccccc3N2CC)OC1=S | 20.4% (inactive)
85 | CCN1/C(=C2/SC(=S)N(C)C2=O)C=Cc2cc(C)ccc21 | 9.87% (inactive)
86 | CCN1C(=O)/C(=C2\SC(=S)N(NC(=O)c3ccccc3O)C2=O)c2ccccc21 | -6.27% (inactive)
87 | CCN1C(=C2C(=O)c3ccccc3C2=O)C=Cc2ccccc21 | -0.12% (inactive)
88 | CCN1/C(=C2\OC(=S)N(C)C2=O)C=Cc2ccccc21 | 4.12% (inactive)
89 | COCCN1C(=O)/C(=C2/C(=O)N(CC(=O)Nc3ccccc3Cl)c3ccccc32)SC1=S | 1.06% (inactive)
90 | CC(SCc1ccccc1)C(=O)Nc1ccccc1F (stereo unspecified) | 4.17% (inactive)
91 | N#Cc1c(Sc2ncc(C(F)(F)F)cc2Cl)nsc1C/C=N\OCc1ccccc1Br | -7.95% (inactive)
